Screening data as filed in PubChem BioAssay.
Shown are actives, neighbours in structure and some others; about 1.8% of the full set was active somewhere.
ERp5 inh: inhibitors of ERp5-driven insulin aggregation, primary screen, biochemical, turbidity, absorbance 650 nm, single point; hit rate 0.05% among 350,000; Protein disulfide-isomerase A6 (Homo sapiens), Q15084; 90 min; inhibition, % at 9.99 µM;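 active means mean replicate inhibition above about 25%, with every replicate also reaching it, limit read from the data, passing the limit was not always enough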
Target sequence (Q15084 whole entry, looked up): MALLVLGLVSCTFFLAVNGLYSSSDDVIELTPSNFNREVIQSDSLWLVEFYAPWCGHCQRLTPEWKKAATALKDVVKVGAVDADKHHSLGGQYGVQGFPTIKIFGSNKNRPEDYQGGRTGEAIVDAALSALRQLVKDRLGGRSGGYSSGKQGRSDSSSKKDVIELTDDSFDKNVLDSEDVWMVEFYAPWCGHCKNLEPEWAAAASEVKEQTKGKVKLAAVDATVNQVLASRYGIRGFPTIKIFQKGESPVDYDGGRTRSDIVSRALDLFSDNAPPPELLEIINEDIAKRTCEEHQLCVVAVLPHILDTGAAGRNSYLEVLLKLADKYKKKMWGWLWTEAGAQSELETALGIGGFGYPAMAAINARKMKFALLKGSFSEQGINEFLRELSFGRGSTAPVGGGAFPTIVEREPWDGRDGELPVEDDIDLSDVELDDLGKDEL
DENV2 CPE rescue: inhibitors of DENV2 cytopathic effect, primary screen, cell-based, plate reader, single concentration | DENV2-infected cells, cytopathic effect rescue | CPE inhibition, % at 9.99 µM | AID 651640, 2012 | hit rate 1.7% among 350,000; in the data active means CPE inhibition above about 20%, passing the limit was not always enough; tested in BHK-21 cells
AF4-AF9 inh: inhibitors of AF4 peptide binding to AF9, primary screen, biochemical, AlphaScreen, biotin-AF4 peptide, FLAG-AF9, single point; Protein AF-9 (Homo sapiens), P42568; inhibition, % at 10 µM; AID 651704, 2012; hit rate 0.47% among 350,000;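 active means every replicate reaching a set inhibition limit, whatever the replicate mean, cut at about 25% in these data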
PDI turbidity: inhibitors of human PDI, primary screen, biochemical, turbidity, single point, plate reader; hit rate 0.052% among 350,000; PDI insulin aggregation turbidity, A650, 90 min; Protein disulfide-isomerase (Homo sapiens), P07237; inhibition, % at 10 µM;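 active means mean inhibition across replicates of 30% or more, whatever share of single replicates reach that level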
ERAP1 HTS inh: human ERAP1 aminopeptidase inhibitors, primary screen, biochemical, single point, plate reader | hit rate 0.15% among 340,000 | inhibition, % at 10.7 µM | recombinant ERAP1, Leu-AMC fluorescence, 60 min;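 active means mean replicate inhibition of at least 30%, or all replicates individually reaching that 30% level; inactive means mean below 30% and not every replicate reaching it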
Hits are given with their value; . = inactive; ? = inconclusive; / = no result given.

SMILES	ERp5 inh	DENV2 CPE rescue	AF4-AF9 inh	PDI turbidity	ERAP1 HTS inh
COc1ccc2c3c([nH]c2c1)[C@H](CO)N(C(=O)Nc1ccc(F)cc1)CC31CCN(Cc2cc(-c3ccccc3)on2)CC1	.	.	.	/	.
CC(=O)N1CCCCN2[C@H](CO)[C@@H](c3ccc(C#Cc4ccccc4F)cc3)[C@H]2C1	.	24	.	/	.
COc1ccc(NC(=O)Nc2ccc3c(c2)C(=O)N([C@@H](C)CO)C[C@@H](C)[C@@H](CN(C)Cc2ccncc2)OCCCC[C@H](C)O3)cc1	.	.	.	/	.
COc1ccc(C#Cc2ccc([C@@H]3[C@H](CO)N4CCCCN(Cc5ccccc5F)C[C@@H]34)cc2)cc1	.	.	31	/	.
COc1ccc2c3c([nH]c2c1)[C@H](CO)N(C(=O)Cc1ccccc1)CC31CN(C(=O)Cc2ccccc2)C1	.	.	.	/	.
CC(C)NC(=O)N(C)C[C@@H]1Oc2ncc(-c3ccccc3F)cc2C(=O)N([C@@H](C)CO)C[C@H]1C	.	23	.	/	.
COc1ccc(NC(=O)N(C)C[C@@H]2Oc3ccc(NS(=O)(=O)c4c(C)noc4C)cc3C(=O)N([C@H](C)CO)C[C@@H]2C)cc1	.	89.7	.	/	.
COC(=O)[C@H](Cc1ccccc1)NC(=O)Cn1cnc2c(OCc3ccccc3)ncnc21	.	.	.	.	.
O=C1c2cccc(NCCNCCO)c2C(=O)c2cccc(NCCNCCO)c21	.	.	46.0	.	.
CC(C)(C)OC(=O)C[C@@H]1C/C=C\C[C@@H](CC(=O)N[C@@H](CO)Cc2ccccc2)C(=O)NC[C@@H](c2ccccc2)OC1=O	.	.	.	.	/
COc1ccccc1S(=O)(=O)N1C[C@@H](O)COC[C@@H]2O[C@@H](CC(=O)O)CC[C@H]21	.	.	.	/	.
C[C@@H]1CN([C@@H](C)CO)C(=O)c2cccc(NC(=O)C3CCCCC3)c2O[C@@H]1CN(C)Cc1ccc(C(=O)O)cc1	.	.	.	/	.
C[C@H]1CCCCO[C@@H](CN(C)Cc2ccncc2)[C@@H](C)CN([C@@H](C)CO)C(=O)c2cc(NC(=O)NC3CCCCC3)ccc2O1	.	?	.	/	.
C[C@@H]1CCCCO[C@@H](CN(C)CC2CCCCC2)[C@@H](C)CN([C@H](C)CO)C(=O)c2cc(NC(=O)CCC(F)(F)F)ccc2O1	/	63	/	/	/
C[C@H](CO)N1C[C@H](C)[C@H](CN(C)C(=O)Nc2ccc(C(F)(F)F)cc2)Oc2ccc(NS(=O)(=O)c3ccc(F)cc3)cc2C1=O	.	.	.	/	.
CC(C)(C)OC(=O)NC(CC(=O)OCc1ccccc1)C(=O)O (configuration not stated)	.	47	.	.	.
COCc1cc(C)nc(Nc2ccccc2C)c1C#N	.	.	.	.	.
CN1CCC(N(C)S(=O)(=O)c2ccc(NC(=O)COc3ccc(Br)cc3Cl)cc2)CC1	.	.	.	.	.
CO[C@H]1CN(C)C(=O)c2ccc(NC(=O)Nc3ccc4c(c3)OCO4)cc2OC[C@H](C)NC[C@@H]1C	/	.	/	/	/
Cc1ccc(-c2cnc3c(c2)C(=O)N([C@H](C)CO)C[C@@H](C)[C@@H](CN(C)C(=O)c2ccccc2)O3)cc1	.	68	.	/	.
CO[C@H]1CN(C)C(=O)c2ccc(NS(=O)(=O)c3c(C)noc3C)cc2OC[C@@H](C)NC[C@@H]1C	.	.	.	/	.
COc1ccc2c3c([nH]c2c1)[C@H](CO)N(Cc1ccccc1Cl)CC31CCN(C(C)=O)CC1	/	22	.	/	/
COc1ccc(C[C@H]2CCc3cnnn3COC[C@@H](C(C)C)NC2=O)cc1	.	.	.	/	.
Cc1noc(C)c1NC(=O)Nc1ccc2c(c1)C(=O)N([C@H](C)CO)C[C@H](C)[C@H](CN(C)Cc1ccc(Cl)c(Cl)c1)OCCCC[C@@H](C)O2	.	35.5	.	/	.
C[C@@H]1CCCCO[C@@H](CN(C)C(=O)Nc2ccc(C(F)(F)F)cc2)[C@@H](C)CN([C@H](C)CO)C(=O)c2cc(NC(=O)c3ccncc3)ccc2O1	/	28	.	/	.
SMILES	ERp5 inh	DENV2 CPE rescue	AF4-AF9 inh	PDI turbidity	ERAP1 HTS inh
Cc1c(Cl)cccc1NC(=O)CNC(=O)C1CC(=O)N(C2CCCC2)C1 (configuration not stated)	.	88	.	.	.
C[C@@H]1CCCCO[C@H](CN(C)C)[C@@H](C)CN([C@H](C)CO)C(=O)c2cc(NC(=O)c3ccncc3)ccc2O1	.	.	.	/	.
COc1ccc(S(=O)(=O)Nc2ccc3c(c2)CC(=O)N([C@H](C)CO)C[C@@H](C)[C@H](CN(C)Cc2ccc(-c4ccccc4)cc2)O3)cc1	.	57	.	/	.
CCN(CC(=O)Nc1ccc(NC(C)=O)cc1)C(=O)Cc1ccccc1F	.	.	.	.	.
COc1ccc(NC(=O)N(C)C[C@H]2Oc3ccc(NS(=O)(=O)c4c(C)noc4C)cc3C(=O)N([C@H](C)CO)C[C@@H]2C)cc1	.	22.0	.	.	.
COc1ccccc1CNC(=O)C[C@@H]1CC[C@@H]2[C@@H](COc3ccc(NS(=O)(=O)c4ccc(C)cc4)cc3C(=O)N2C)O1	.	.	.	/	.
COc1ccc(CN(C)C[C@H]2Oc3c(NC(=O)Nc4ccc(F)cc4)cccc3C(=O)N([C@H](C)CO)C[C@@H]2C)cc1	.	.	.	/	.
COC(=O)[C@@H]1[C@@H](CO)[C@@H]2Cn3c(cccc3=O)[C@@H]2N1C(=O)C1CCCCC1	.	.	.	/	.
CO[C@H](CN(C)C(=O)c1cnccn1)[C@H](C)CN([C@H](C)CO)S(=O)(=O)c1ccc(F)cc1	.	?	.	/	.
COc1ccc2c3c(n(C)c2c1)[C@H](CO)N(S(C)(=O)=O)CC31CCN(C(=O)C2CC2)CC1	.	31	.	/	.
CO[C@H]1CN(C)C(=O)c2ccc(NC(=O)Cc3ccccc3)cc2OC[C@H](C)N(C)C[C@@H]1C	.	.	.	/	.
O=C(C[C@H]1C[C@H]2c3cc(NC(=O)c4cccnc4)ccc3O[C@H]2[C@H](CO)O1)NCc1cccc(F)c1	.	.	.	/	.
COc1ccccc1C(C)Nc1ccc(S(=O)(=O)N2CCN(C)CC2)cc1[N+](=O)[O-] (configuration not stated)	.	.	28	.	.
COc1ccc(C2C(C(=O)Nc3ccc(F)cc3)=C(C)Nc3nc(CCCO)nn32)cc1 (configuration not stated)	.	29	.	/	.
C[C@H](CO)N1C[C@H](C)[C@H](CN(C)C(=O)CCC(F)(F)F)OCCCC[C@H](C)Oc2ccc(NS(=O)(=O)c3ccc(Cl)cc3)cc2C1=O	81	.	.	/	.
Cc1ccc2oc(C(=O)N(Cc3ccc(N(C)C)cc3)C3CCS(=O)(=O)C3)c(C)c2c1 (configuration not stated)	.	.	.	.	.
